# Only some compounds are listed: those with a hit (about 22% of all), similar ones and a draw of the others.
# Pf growth 48h – P. falciparum growth inhibition at 48 hours (one generation) | 310,000 compounds, 5.9% hits | P. falciparum luciferase growth in erythrocytes, 48 h | Potency, µM (doses to about 28.7 µM), without a hit: at the highest dose activity change, negative = inhibition, usual class: inhibitors; further: potency means the concentration at half of the fitted maximal effect; on the % scale 0 is the no-effect control and ±100 the full control effect
#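 In quantitative HTS format, infected erythrocytes bearing luciferase-reporter parasites were treated for a single generation at 37 C. Luminescence after adding detection reagent served as the growth measure.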
# Shiga toxin inh – inhibitors of Shiga toxin in Vero cells. Vero cells, Shiga toxin protein synthesis inhibition reporter. inhibition, % at 38.7 µM. 290,000 compounds, 9.2% hits. AID 2315; in the data active means inhibition mostly above about 28%, no sharp cut-off; inactive means mostly below about 43%; further: 0% is about no effect
# Cycloheximide cs – affects cycloheximide protein synthesis inhibition readout, counter-screen. max response, %. cell reporter, cycloheximide protein synthesis inhibition counterscreen. AID 2314. 300,000 compounds, 12% hits; in the data active means max response mostly above about 13%, no sharp cut-off; inactive means mostly below about 14%; further: read at 38.3 µM for the half of the compounds with a filed dose; 0% is about no effect
# Pf growth 96h – P. falciparum growth inhibition at 96 hours; P. falciparum luciferase reporter growth, 96 h; Potency, µM (highest dose often 28.7 µM), inactives show at the top dose activity change, negative = inhibition, hits mostly inhibitors; 320,000 compounds, 6.9% hits; AID 504834; further: potency means the concentration at half of the fitted maximal effect; on the % scale 0 is the no-effect control and ±100 the full control effect
#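 P. falciparum expressing integrated firefly luciferase, in erythrocytes at 2% hematocrit, 0.05% parasitemia, incubated with compounds 96 h at 37 C, 5% CO2. Growth inhibition read as loss of luminescence; two-generation exposure targets delayed-death apicoplast inhibitors.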
# LmPK inh – LmPK (Leishmania mexicana) enzyme inhibition; AID 1721; purified LmPK, Kinase-Glo ATP luminescence, 1 h; 290,000 compounds, 0.37% hits; Q27686; Potency, µM (series often up to 57.5 µM), without a hit: at the top dose activity change, negative = inhibition, usual class: inhibitors; further: potency means the concentration at half of the fitted maximal effect; on the % scale 0 is the no-effect control and ±100 the full control effect
# Target sequence (Q27686 whole entry, looked up): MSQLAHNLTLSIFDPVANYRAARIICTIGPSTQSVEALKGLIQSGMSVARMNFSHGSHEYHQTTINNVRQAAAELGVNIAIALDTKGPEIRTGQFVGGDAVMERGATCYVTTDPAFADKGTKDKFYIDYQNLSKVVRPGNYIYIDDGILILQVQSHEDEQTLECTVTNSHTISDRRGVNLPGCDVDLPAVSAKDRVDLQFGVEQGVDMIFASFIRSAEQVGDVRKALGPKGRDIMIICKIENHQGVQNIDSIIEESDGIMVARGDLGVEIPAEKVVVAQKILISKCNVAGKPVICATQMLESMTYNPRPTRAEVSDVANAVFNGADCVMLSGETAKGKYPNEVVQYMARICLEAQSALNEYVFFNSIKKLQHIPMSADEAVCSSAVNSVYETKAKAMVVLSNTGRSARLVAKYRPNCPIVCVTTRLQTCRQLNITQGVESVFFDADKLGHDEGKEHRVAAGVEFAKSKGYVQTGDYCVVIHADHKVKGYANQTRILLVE
#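 Screened at intermediate enzyme activity to detect both inhibitors and activators: LmPK at 0.1 nM, with a 0.5 nM enzyme column as activation reference. PEP 0.5 mM, ADP 0.1 mM; ATP detected by luminescence after 1 h.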
# * marks the source's active call; other numbers are inactive results; i = inactive; ? = inconclusive; . = no result given; [ ] = another dose, or the depositor's remark. Unless noted, the call rests on the fitted dose curve; in most records, active means well fitted inhibition curve with a large enough effect; inconclusive means small, poorly fitted or top-dose-only effect, or another doubt; inactive means no such curve, though single readings can be large or run the other way.
SMILES,Pf growth 48h,Shiga toxin inh,Cycloheximide cs,Pf growth 96h,LmPK inh
COc1cc([N+](=O)[O-])ccc1NC(=O)CCCOc1ccccc1,-4%,-4,14,-4%,8%
O=C(Nc1nnc(C2CCCCC2)s1)c1ccc(Br)s1,14%,-3,7,230%,-10%
NNC(=O)/C(=N/Nc1ccccc1)S(=O)(=O)c1ccc(Cl)cc1,9.3µM*,-14,-5,12µM*,5%
Cc1cc(C)cc(N2CCN(C(=O)N3CCOCC3)CC2)c1,-4%,-2,-2,6.6µM*,2%
CCc1nnc(SCC(=O)Nc2ccc(N3CCOCC3)cc2)n1C,24%,-3,-3,?,-7%
CNc1cc(CSc2ccc(Cl)cc2)nc(C)n1,173%,99*,47*,180%,-6%
CCN1C(=O)C2C(c3ccccc3F)NC(Cc3ccc(O)cc3)(C(=O)OC)C2C1=O (configuration not stated),39%,-7,-1,?,-5%
CN(c1cc(=O)n2ccccc2n1)C1CCCCC1,?,24,24*,?,-5%
COc1cccc(NC(=O)C(=O)NCCc2ccc(F)cc2)c1,95%,91*,41*,114%,-3%
CCN(Cc1nc2ccccc2c(=O)[nH]1)C(=O)c1cc2c(s1)CCCCC2,-1%,.,.,8%,.
N/C(=N\OS(=O)(=O)c1ccccc1)c1ccncc1,?,25,-2,8.3µM*,0%
Cc1ccc(C(=O)N[C@@H](Cc2ccccc2)C(=O)N2CCC3(CC2)NCCc2[nH]cnc23)cc1C,-20%,9,8,-13%,9%
Cc1ccccc1S(=O)(=O)Oc1ccc2ccc(O)cc2c1,56%,.,32*,116%,12%
COc1cccc(NC(=O)CN2CCN(S(=O)(=O)c3ccc(C(C)C)cc3)CC2)c1,?,-29,-2,12µM*,-11%
COc1ccccc1OCc1nc(C#N)c(N2CCCC2)o1,7%,49*,27*,-2%,2%
O=C(COC(=O)c1ccc[nH]c1=O)NC1CCCCC1,8%,21,5,8%,3%
Cc1ccc(N2C(=O)[C@@H]3C(C(=O)CCN4C(=O)c5ccccc5C4=O)=NN[C@@H]3C2=O)cc1,13%,-10,-1,34%,10%
Cc1ccc(C2=C/C(=C/c3cccnc3)C(=O)O2)c(C)c1,34%,8,11*,0%,1%
CC1CCN(C(=O)CSc2nnc(-c3cc4ccccc4cc3O)n2Cc2ccco2)CC1,12µM*,-21,-2,3%[5.75 µM],-1%
CCC(CC)NCC(O)COc1ccc(Br)cc1 (configuration not stated),3.7µM*,-11,-5,7.4µM*,-5%
CC1(C)CC(=O)c2cc(C(=O)O)c(=O)n(-c3ccccc3)c2C1,9%,-10,0,.,4%
COc1ccc(OCc2cc(/C=N\NC(=O)c3ccccc3)ccc2OC)cc1,-27%,72*,33*,?,-9%
CC(C)C[C@@H](C(=O)N[C@@H](Cc1c[nH]c2ccccc12)C(N)=O)N1C[C@]2(CCCN2C(=O)[C@H](Cc2ccccc2)NC(=O)[C@H](Cc2ccccc2)NC(=O)[C@H](CCC(N)=O)NC(=O)[C@H](CCC(N)=O)NC(=O)[C@@H]2CCCN2C(=O)[C@H](CCCCN)NC(=O)[C@@H]2CCCN2C(=O)[C@@H](N)CCCNC(=N)N)CC1=O,.,-9,-4,.,.
COc1ccc(NC(=O)CSc2nnc(CNC(=O)COc3ccc(Cl)cc3)o2)c(OC)c1,13µM*,-5,-3,9.3µM*,1%
C=CC[C@]12CCc3sccc3C1N(c1ccc(C(=O)OCC)cc1)C2=O (some centres not stated),10µM*,.,.,?,.
SMILES,Pf growth 48h,Shiga toxin inh,Cycloheximide cs,Pf growth 96h,LmPK inh
O=C(O)c1ccc(/C=N/O)cc1,36%,3,-1,21%,0%
CCN(CC)C(=O)C1CCN(Cc2cn(C)nc2-c2ccc(Oc3ccccc3)cc2)CC1,7.4µM*,19,2,-26%,8%
COc1ccc(-n2c(C)cc(-c3csc(N)n3)c2C)cc1,13µM*,13,0,?,5%
COc1ccc(S(=O)(=O)N2CCN(c3ccc(F)cc3)CC2)cc1OC,15%,-11,-1,335%,0%
O=C(CNC(=O)c1ccccc1Cl)N/N=C/C=C/c1ccccc1,18%,8,7,?,-2%
CC(=O)N1CCN(C(=O)c2ccc(NS(=O)(=O)c3ccc4[nH]c(=O)[nH]c4c3)cc2)CC1,-4%,.,.,0%,.
CC(CC(=O)Nc1ccc(Cl)c(S(=O)(=O)N2CCOCC2)c1)c1ccccc1 (configuration not stated),12µM*,.,.,?,.
CCC(CC)C(=O)N(CCc1ccc(OC)cc1)Cc1nc2ccccc2c(=O)[nH]1,.,-19,-9,12µM*,21%
CN(C)S(=O)(=O)N1CCC(Oc2ccc(C(=O)NCc3cnn(C)c3)cc2)CC1,-9%,-5,7,?,3%
Cc1ccc(NS(=O)(=O)c2cc(C(=O)Nc3cccc(N(C)S(C)(=O)=O)c3)ccc2C)c(C)c1,-15%,2,-1,?,0%
O=C(CCCN1C(=O)NC2(CCCC2)C1=O)Nc1cccc(S(=O)(=O)N2CCOCC2)c1,?,.,.,1%,.
O=C(N/C=N/O)C1=NOC(CNc2ncc(C(F)(F)F)cc2Cl)C1 (configuration not stated),.,-5,9,-2%,6%
N#CC1=C(N)Oc2n[nH]c(-c3ccccc3)c2C1c1cccnc1 (configuration not stated),-30%,-11,3,-7%,-1%
CCOC(=O)CNC(=O)CSc1ncnc2c1cnn2-c1ccc(C)cc1,15%,-4,0,8.3µM*,-2%
COCC1CCN(C(=O)c2cc(COc3ccccc3SC)on2)C1 (configuration not stated),-1%,-9,-4,?,3%
c1coc(-c2nc3cc4ccccc4cc3nc2-c2ccco2)c1,.,66*,26*,.,.
CCOc1ccccc1/C=N/Nc1ccccc1[N+](=O)[O-],48%,-18,-2,152%,-8%
COc1ccc(NC(=S)Nc2ccc(OC)cc2OC)c(OC)c1,2%,-6,1,7%,2%
Cc1cc(OCC(=O)NC(C)c2ccccc2)ccc1[N+](=O)[O-] (configuration not stated),1%,-4,1,-60%,1%
Cc1cccc(NC(=S)NN(Cc2ccccc2)c2ccccc2)c1C,.,12,3,4.1µM*,-2%
CCCCC(NC(=O)COc1cc2c(c3oc(=O)cc(C)c13)CCC(C)(C)O2)C(=O)O (configuration not stated),?,1,-3,?,5%
CCc1ccc(Nc2cc(=O)n(C3CCCCC3)c(=O)[nH]2)cc1,0.15µM*,87*,30*,-9%,3%
CCO[C@H]1OC(C(=O)N2CCOCC2)=C[C@@H](C)[C@@H]1CCCO,-2%,-15,1,-8%,2%
COc1cc2c(c(OC)c1OC)C(c1ccccc1C)CC(=O)O2 (configuration not stated),.,i,-1,.,.
C=CCSc1nc(N)c2c(C)c(C)sc2n1,31%,29,11*,-3%,8%
Cn1c(Sc2ccc(Cl)cc2)c(C=O)c2ccccc21,12µM*,9,3,?,7%
COc1cccc(/C=N/NC(=O)C(=O)N2CCCCCC2)c1O,-5%,15,21*,50%,-14%
OCCC1CN(Cc2cc3c(cc2Cl)OCO3)CCN1Cc1ccccc1 (configuration not stated),?,-13,-1,10µM*,-1%
Cc1ccc(-n2c(C)nnc2SCC(=O)N(C)c2c(N)n(Cc3ccccc3)c(=O)[nH]c2=O)cc1,-10%,.,.,?,.
